Screens from PubChem.
D3 ag: D3 dopamine receptor (human) agonism | P35462 | D3R DiscoveRx beta-arrestin cells, luminescence, 90 min | max activation, % | 410,000 tested, 0.58% active; in the data active means max activation above about 30%; further: 0% is about no effect
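Cells at 1500/well, incubated overnight, then treated with pinned compounds (dopamine as control) for 90 min at 37 degrees C. DiscoveRx reagent added for 30 - 60 minutes at room temperature; luminescence read.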
TDP1 cell CPT: growth inhibition of DT40 Tdp1-/-;hTDP1 cells with camptothecin (screen for TDP1 inhibitors). chicken DT40 Tdp1-/-;hTDP1 cells + 20 nM CPT, ATP luminescence, 48 h. Potency, µM (highest dose often 46.2 µM), without a hit: at the highest dose activity change, negative = growth inhibition, most hits filed as inhibitors. 420,000 tested, 12% active; further: potency means the concentration at half of the fitted maximal effect; on the % scale 0 is the no-effect control and ±100 the full control effect; nearly all actives have a fitted effect of over 55% in size
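Chicken DT40 Tdp1-/- cells complemented with human TDP1, 400 cells/well, exposed to compounds plus 20 nM camptothecin for at least 48 h at 37 C; viability read as ATP content by CellTiter-Glo luminescence.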
IL1B secr inh: blocks inflammasome-driven IL-1 beta release | THP-1 LPS/ATP IL-1B secretion, AlphaLISA, 16 h; stronger effect = lower value | activity change, % at 57.5 µM | 360,000 tested, 4.7% active | AID 743279; in the data active means activity change below about -50%; inconclusive means mostly about -30% to -49%; further: on the % scale 0 is the no-effect control and ±100 the full control effect
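THP-1 cells pretreated 1 hr with compounds (up to 57.5 uM final), then stimulated with LPS (250 ng/mL final) plus ATP (1.25 mM final); secreted IL-1B measured by AlphaLISA after 16 hr, decreased signal indicating inhibition.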
ClpP mod: qHTS Assay for Activators of ClpP. 340,000 tested, 1.9% active. purified B. subtilis ClpP, FRET peptide cleavage, 20 min. ATP-dependent Clp protease proteolytic subunit (Bacillus subtilis (strain 168)), P80244. Potency, µM (titrated, usually from 57.5 µM), without a hit: at the top dose activity change, negative = active. AID 651965, 2013; active means well fitted falling curve with a large enough effect; inconclusive means small, poorly fitted or top-dose-only effect; inactive means no such curve, though single readings can be large or run the other way; further: potency means the concentration at half of the fitted maximal effect; the source files actives as falling curves though it sought activators and does not explain the sign; nearly all actives have a fitted effect of over 65% in size
Target sequence (P80244 whole entry, looked up): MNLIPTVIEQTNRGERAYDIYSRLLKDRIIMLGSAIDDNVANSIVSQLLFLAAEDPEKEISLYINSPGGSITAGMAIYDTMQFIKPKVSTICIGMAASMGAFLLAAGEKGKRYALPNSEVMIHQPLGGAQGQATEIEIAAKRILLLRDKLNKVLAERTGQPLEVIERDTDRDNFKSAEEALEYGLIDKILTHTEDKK
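Buffer: 100 mM Tris/HCl pH8, 100 mM KCl, 0.05% low protease BSA, 2.5% glycerol, 0.01% Tween-20. ClpP 10 microg/mL final; 20 min RT; delta FRET normalized to ADEP and DMSO controls.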
D3 antag: D3 dopamine receptor (human) antagonism; D3R cells, DiscoveRx beta-arrestin luminescence, antagonist mode; stronger effect = lower value; 360,000 tested, 2.5% active; P35462; max response, negative = inhibition, %; in the data active means max response below about -50%; inconclusive means no clear call, values can overlap the other calls; further: on the % scale 0 is the no-effect control and ±100 the full control effect
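Cells expressing the human receptor were seeded at 1500 cells/well, incubated overnight at 37 degrees C in 5% CO2, then exposed to library compounds with dopamine controls for 90 minutes at 37 degrees C before luminescent detection.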
DT40 TDP1 no CPT: qHTS for Inhibitors of human tyrosyl-DNA phosphodiesterase 1 (TDP1): qHTS in cells in absence of CPT. DT40 Tdp1-/- hTDP1 cells, no CPT, ATP luminescence, 48 h. 420,000 tested, 15% active. AID 686978, 2013. Potency, µM (highest dose often 46.2 µM), for inactives: at the highest dose activity change, negative = growth inhibition, usual class: inhibitors; further: potency means the concentration at half of the fitted maximal effect; on the % scale 0 is the no-effect control and ±100 the full control effect; nearly all actives have a fitted effect of over 55% in size
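Compound effects on proliferation are scored in DT40 Tdp1-/-;hTDP1 cells in the absence of CPT. ATP levels (CellTiter-Glo luminescence) are recorded after a ≥48 hr, 37 °C incubation.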
The depositor's hits bear a star; ? = inconclusive; nt = not tested or not shown; ! = not confirmed by another sample; [ ] = remark or other dose. Shown are actives, neighbours in structure and some others; about 21% of the full set was active somewhere. Unless noted, the call rests on the fitted dose curve; in most records, active means well fitted inhibition curve with a large enough effect; inconclusive means small, poorly fitted or top-dose-only effect; inactive means flat fitted curve, though single readings scatter.

SMILES	D3 ag	TDP1 cell CPT	IL1B secr inh	ClpP mod	D3 antag	DT40 TDP1 no CPT
O=C(NCCO)c1cn(C2CCN(Cc3c(F)cccc3Cl)CC2)nn1	nt	3%	nt	nt	nt	5%
CC(=O)C1=CCC(c2ccc(Cl)cc2)N(S(=O)(=O)c2ccc(C)cc2)C1 (configuration not stated)	-7	?	-57*!	-4%	-4	16µM*
COC(=O)c1c(C)n(-c2ccc(OC)cc2)c2ccc(O)cc12	-14	12µM*	-10	-20%	-1	13µM*
COCCn1c(=O)c(-c2ccc(OC)cc2)nc2cnc(Oc3ccccc3)nc21	nt	5%	nt	nt	nt	-15%
O=C(NCc1ccco1)c1cccc(-c2nnc(-c3ccccc3)o2)c1	8	21µM*	-28	-7%	8	?
CCCCn1nnnc1SCC(=O)NC1CCCCC1	2	7%	39	nt	7	-3%
CC(C)(C)N(Cc1ccccc1)C(=O)CN1C(=O)c2ccccc2S1(=O)=O	2	?	2	0%	-15	21µM*
COC(=O)[C@]1(Cc2ccccc2)N[C@H](CN(C)S(=O)(=O)c2ccc(F)cc2)[C@@H]2C(=O)N(C)C(=O)[C@@H]21	15	-5%	6	0%	28	-4%
O=C(Nc1ccc(F)cc1F)c1cc(-c2ccc(Cl)cc2)on1	-8	-1%	nt	2%	nt	?
COc1ccc(CNC(=O)c2cnc(N3CCCC3)nc2C)cc1	9	13%	nt	?	nt	-15%
CNC(=O)C1CCC(Cn2c(=O)c3sccc3n(CC(=O)Nc3cc(C)cc(C)c3)c2=O)CC1 (configuration not stated)	-3	?	nt	0%	nt	10µM*
COC(=O)c1cc(=O)n(Cc2ccco2)c(=Nc2ccc(F)c(Cl)c2)s1	-16	16µM*	-105*	1%	-18	13µM*
Cc1cccc(NS(=O)(=O)c2ccc3c(c2)OCC(C(=O)N2CCCC2)O3)c1C (configuration not stated)	9	?	nt	1%	nt	?
COc1ccccc1CNC(=O)CCCCn1c(=O)c2ccccc2n(Cc2c(C)cc(C)cc2C)c1=O	-7	-16%	nt	-1%	nt	-1%
Cc1cccc(NC(=O)CCNC(=O)c2ccccc2)c1	-18	10%	-2	nt	-3	13%
O=C(O)CCN1C(=O)/C(=C2\C(=O)N(Cc3ccc(F)cc3)c3ccccc32)SC1=S	3	16µM*	9	nt	-2	15µM*
Cc1ccc(Cn2c(=O)n(Cc3ccco3)c(=O)c3oc4ccccc4c32)cc1	-12	-6%	nt	2%	nt	-10%
COc1cc2nc(C3CC3)n(NC(=O)c3ccc(F)cc3)c(=O)c2cc1OC	3	-24%	0	-1%	-28	0%
Fc1ccccc1COc1ccc(Br)cc1CNCc1ccncc1	-12	?	-22	1%	-68*	?
COC1=CC(=O)CC(C)C12Oc1c(Cl)c(OC)cc(OC)c1C2=O (configuration not stated)	8	?	-15	4%	-8	?
CCOC(=O)[C@H]1[C@H]2COc3ccc(OC)cc3[C@@H]2N2C(=O)c3ccc(Cl)cc3NC(=O)[C@@]12C	-24	?	-11	2%	?	?
